Results on 14 compounds are retold here after PubChem BioAssay (NCI).

Structures are written as SMILES. “And” between values parts separate entries of the source, which are not always exact repeats. Equal entries are not always repeated. This is part of a sample that, as a whole, favours compounds with a hit. Of some 83,000 tested, about 20% had one in any assay.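 In brief: 96-well plates, 48 h treatment, single concentration, percent growth endpoint.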 Unmarked numbers belong to inactive results. The source made the active and inactive calls. How the source made its calls: active means growth percent below 10; inactive means the rest.

For the assay, the system named is MDA-MB-468 breast. Kind of assay: NCI-60 one-dose screen, 48 h (100 = growth as untreated, 0 = no growth, -100 = all killed). Particulars: 10 µM unless noted.
As to `O=C(/C=C/c1ccc(Cl)cc1)c1ccc(-n2cc(CN3CCN(c4cc5c(cc4F)c(=O)c(C(=O)O)cn5C4CC4)CC3)nn2)cc1`, the growth is 74.4%. Consider `O=C1NC(=S)NC(=O)C1CC(=O)n1c(-c2ccccc2)nc2ccccc21`, for which the growth was 105%.

For the compound `Cc1cc(C(=O)Nc2ncnc3nc[nH]c23)no1`, the growth is 96.4%. Consider `O=C(NCc1ccccc1)C1CN(c2ccc(Cl)cc2)N(c2ccc(Cl)cc2)C1=O` (centres undefined), for which the growth is 71.5%.

For `O=C1OC(C(O)C(O)CO)C(O)=C1O` (centres undefined), the growth is 88.7% and 117%.

`Oc1ccc(-c2nnc(SCc3ccc(O)c4ncccc34)o2)cc1`: the growth is 10.8%.

For `c1ccc(-c2c(-c3ccccc3)[n+](Cc3ccc4ccccc4c3)c(-c3cccc4ccccc34)n2Cc2ccc3ccccc3c2)cc1`, the growth is -62.3% (active). Turning to `Cc1cc(Nc2c3ccccc3nc3ccccc23)ccc1NS(C)(=O)=O`, the growth is 23.6%. Turning to `Cc1cc2ccccc2c[n+]1CC(=O)c1ccc(-c2ccccc2)cc1`, the growth was 13.3%. Take `O=C(CN1C(=O)/C(=C/c2ccccc2)SC1=S)N1CCOCC1`: the growth was 82.4%.

For the compound `O=C(/C(=C(\C(=O)c1ccccc1)c1ccccc1)c1ccccc1)c1ccccc1`, the growth is 47.9%.

With `O=C(COc1ccc(/C=C2\C(=O)Nc3ccc(Cl)cc32)cc1)Nc1ccc(Cl)cc1`, the growth is 87.6%. On to `COc1ccc(Cl)c(Nc2nc3ccccc3nc2NS(=O)(=O)c2cccc(NC(=O)C(C)(C)N)c2)c1`, for which the growth is 21.5%. As for `CCCCC(CC#N)(CCC)CCC`, the growth was 112%.
